Laboratory results: PubChem BioAssay
Records with an inconclusive call do not appear. Active and inactive are the calls of the source.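 How the source made its calls, unless noted: active means viability increase at or above a cutoff of the median across tested compounds plus 3 SD (cut at about 8.5% in these data, passing the limit was not always enough); inconclusive means some gains above the cutoff, reason not given; inactive means the rest.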

Experiments:
[1] = reducers of endogenous Her2 protein level, primary screen, SKBR3 breast tumor cells, AlphaScreen, ATP viability (AID 461;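 active means Her2 level under about 52% in both replicate screens, with viability over 70% of control, limit read from the data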;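 on Her2 level: lower value means less Her2 protein in the cells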;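 on viability: percent of carrier control wells set as 100% viability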); settings: 18-24 h, measured here: SKBR3 viability, ATP luminescence, at 10 µM
[2] = molecular target: Receptor tyrosine-protein kinase erbB-2 (Homo sapiens) (UniProt P04626); assay: as above; settings: 18-24 h, at 10 µM, stronger effect = lower value
Receptor tyrosine-protein kinase erbB-2 (Homo sapiens), sequence (P04626 whole entry, looked up): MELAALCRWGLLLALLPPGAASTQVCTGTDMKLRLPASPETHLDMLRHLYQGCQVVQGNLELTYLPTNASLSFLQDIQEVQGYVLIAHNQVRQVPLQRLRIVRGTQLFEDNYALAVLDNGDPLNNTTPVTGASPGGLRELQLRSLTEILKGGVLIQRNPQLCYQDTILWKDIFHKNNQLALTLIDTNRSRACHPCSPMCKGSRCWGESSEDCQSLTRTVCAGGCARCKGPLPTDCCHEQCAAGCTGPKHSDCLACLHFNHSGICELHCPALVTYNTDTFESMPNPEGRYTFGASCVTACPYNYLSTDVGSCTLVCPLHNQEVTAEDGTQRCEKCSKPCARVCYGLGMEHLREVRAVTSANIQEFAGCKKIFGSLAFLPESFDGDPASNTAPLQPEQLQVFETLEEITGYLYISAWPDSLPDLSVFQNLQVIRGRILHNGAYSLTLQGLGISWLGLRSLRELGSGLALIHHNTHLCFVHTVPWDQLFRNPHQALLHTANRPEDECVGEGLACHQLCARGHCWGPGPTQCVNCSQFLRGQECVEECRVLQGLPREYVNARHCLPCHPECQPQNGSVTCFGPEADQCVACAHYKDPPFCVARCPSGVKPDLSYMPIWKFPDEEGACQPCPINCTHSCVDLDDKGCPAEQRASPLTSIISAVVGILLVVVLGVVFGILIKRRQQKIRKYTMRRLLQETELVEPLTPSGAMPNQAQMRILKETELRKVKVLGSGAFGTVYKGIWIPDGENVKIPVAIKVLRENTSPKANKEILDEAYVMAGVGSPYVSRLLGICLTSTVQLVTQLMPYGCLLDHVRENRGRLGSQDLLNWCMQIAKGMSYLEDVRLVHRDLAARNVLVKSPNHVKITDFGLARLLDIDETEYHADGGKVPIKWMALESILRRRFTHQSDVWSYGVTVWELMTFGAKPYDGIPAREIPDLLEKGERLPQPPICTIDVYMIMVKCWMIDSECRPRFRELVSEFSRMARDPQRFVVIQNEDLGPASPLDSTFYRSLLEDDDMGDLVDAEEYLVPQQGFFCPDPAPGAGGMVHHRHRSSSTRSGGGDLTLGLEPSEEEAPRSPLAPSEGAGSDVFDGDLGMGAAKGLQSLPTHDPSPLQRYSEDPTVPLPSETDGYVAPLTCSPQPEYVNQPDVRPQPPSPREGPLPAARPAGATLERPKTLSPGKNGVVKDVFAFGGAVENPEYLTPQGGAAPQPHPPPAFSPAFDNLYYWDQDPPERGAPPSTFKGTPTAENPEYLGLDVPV

[3] = SK-BR-3 cell growth inhibitors, pilot screen, 24 h, human (AID 572;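 active means viability at or below 10% of carrier control in both of two separate runs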;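 further: compound exposure lasted between 18 and 24 h rather than exactly 24 h; 100% = carrier-treated control wells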); settings: SK-BR-3 viability, CellTiter-Glo luminescence, at 10 µM, stronger effect = lower value
[4] = HUVEC growth inhibition – cell-based, human, primary screen (AID 575;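 active means viability at or below 30% in both replicate assays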;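 further: 100% = median of untreated cell wells with 0.1% DMSO on each plate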); settings: HUVEC proliferation, CellTiter-Glo luminescence, 72 h; at 10 µM; stronger effect = lower value
[5] = growth inhibitors of H69AR lung tumor, primary screen, human, duplicate replicates (AID 580;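 active means viability at or under a set limit in both replicates, limit being median viability minus 3 SD, cut at about 48% in these data, passing the limit was not always enough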;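 further: 100% = mean luminescence of untreated wells and 0% = no signal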); settings: H69AR lung tumor cells viability, ATP luminescence, 72 h; at 10 µM; stronger effect = lower value
[6] = reversal of MRP1-mediated doxorubicin resistance, pilot screen, H69AR cells, doxorubicin co-treatment (AID 601;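 active means viability loss from added drug above about 55%, and viability with drug at most 40%, in both replicates, limit read from the data, passing the limit was not always enough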); settings: CellTiter-Glo, 72 h, at 10 µM; for differential viability (reversal): stronger effect = higher value
[7] = 384-well plate pilot, post-Golgi transport modulator project, inhibition of yeast transport mutant growth (AID 636; in the data active means inhibition above about 31%); settings: absorbance 615 nm, about 18 h, stronger effect = higher value
[8] = growth suppression of yeast trafficking mutant, preliminary HTS, modulators of trafficking downstream of Golgi apparatus project, 1536-format plate, OD 615 nm (AID 637; in the data active means inhibition above about 30%); settings: yeast transport mutant growth, absorbance 615 nm, 18 h; stronger effect = higher value
[9] = OD615 S. cerevisiae growth inhibition, permissive medium, pilot counter-assay, permissive growth control for S. cerevisiae lifespan shortening project (AID 705;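 active means growth inhibition above 25% in both replicates, a cutoff set 3 SD above the mean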); settings: OD615, 24 h, at 10 µM, stronger effect = higher value
[10] = Restrictive medium S. cerevisiae growth inhibition, OD615, pilot screen of yeast lifespan reduction project, restrictive growth control (AID 706;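 active means growth inhibition above a set limit, 3 SD over mean compound inhibition, in both replicates, cut at about 43% in these data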;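 further: modified DeaD lifespan yeast strain shifted to restrictive glucose medium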); settings: OD615, 48 h, at 10 µM, stronger effect = higher value
[11] = viability gain of MRP-1-high H69AR cells under doxorubicin, pilot screen, MRP-1 activator project, CellTiter-Glo, duplicate (AID 807); settings: H69AR viability with doxorubicin, CellTiter-Glo luminescence; at 10 µM; stronger effect = higher value;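 further: compound pretreatment 18-22 h then 72 h combined with doxorubicin; 0% = doxorubicin alone and 100% = vehicle without doxorubicin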
[12] = growth suppression of beta-catenin knockout HCT116, pilot screen, human colon tumor cells (AID 823;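 active means cell viability at or below a set limit in both duplicate runs, the limit being the all-compound median minus 4 SD, cut at about 23% in these data, passing the limit was not always enough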;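 further: 0% = wells killed by 20 µM Hyamine and 100% = untreated DMSO cell wells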); settings: CellTiter-Glo, 60 h, at 10 µM, stronger effect = lower value
[13] = inhibitors of the yeast RAM network, pilot screen, dse1pr::URA3 reporter, 5-FOA selection (AID 869;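 active means inhibition over a set limit, the all-compound mean plus 3 SD, in both replicate runs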;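 further: 0% = DMSO wells with no growth and 100% = 10 µM 1-NA-PP1 with full growth; RAM network block rescues cells from 5-FOA so hits raise OD615 growth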); settings: S. cerevisiae dse1pr::URA3 5-FOA growth, OD615, 2 d; at 10 µM; stronger effect = higher value; strain carries analog-sensitive mutant Cbk1 kinase
[14] = RAM signaling pathway blockade in yeast – S. cerevisiae, Pdr1DBD-CYC8 efflux-inhibited sensitized strain, primary screen (AID 1298;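 active means RAM network inhibition above 8.4% in each of two replicates, 3 SD over the compound average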;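 further: 0% = DMSO untreated cells without growth and 100% = 10 µM 1-NA-PP1 full growth; higher means more yeast growth rescued from 5-FOA killing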); settings: S. cerevisiae cbk1-as DSE1-URA3 strain, 5-FOA growth OD615, 2 d; at 50 µM; stronger effect = higher value
[15] = growth suppression of PTEN-deleted HCT116, pilot screen, cell-based, HCT116 clonal line, CellTiter-Glo (AID 824;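 active means viability at or below 27.92% in each of two runs, the all-compound median minus 4 SD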;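 further: 0% = 20 µM Hyamine control and 100% = vehicle cell control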); settings: 60 h, at 10 µM, stronger effect = lower value
[16] = H69AR cells + 2 uM doxorubicin, measured here: viability with 2 uM doxorubicin, stronger effect = lower value
[17] = H69AR cells, compound alone cytotoxicity

SMILES | viability [1] [%] | Her2 level [2] | viability [3] | viability [4] | viability [5] | differential viability (reversal) ([6]; H69AR cells + 2 uM doxorubicin) | viability [6, 16] [%] | viability [6, 17] [%] | inhibition [7] | inhibition [8] | growth inhibition [9] | growth inhibition [10] | viability increase [11] | viability [12] | inhibition [13] | RAM network inhibition [14] | viability [15]
Cc1ccc(SCC(=O)NCCN2C(=O)CSC2=O)c(C)c1 | 99.5 | 110% (inactive) | 99.5% (inactive) | 92.3% (inactive) | 87.7% (inactive) | -1.79% (inactive) | 89.5 | 87.7 | 0.52% (inactive) | -0.83% (inactive) | -14.8% (inactive) | -3.53% (inactive) | -0.38% (inactive) | 111% (inactive) | 1.09% (inactive) | 3.32% (inactive) | –
CCOC(=O)c1ccccc1NC(=O)c1cccnc1 | 83 | 117% (inactive) | 83% (inactive) | 94.8% (inactive) | 96.1% (inactive) | 1.67% (inactive) | 94.4 | 96.1 | 1.95% (inactive) | -4.59% (inactive) | -11.9% (inactive) | -21.3% (inactive) | 0.06% (inactive) | 104% (inactive) | 1.57% (inactive) | 2.22% (inactive) | 102% (inactive)
COCc1nnc(NC(=O)c2ccc(S(=O)(=O)N(C)c3ccccc3)cc2)o1 | 85 | 107% (inactive) | 85% (inactive) | 66.6% (inactive) | 43.7% (active) | -18.5% (inactive) | 62.2 | 43.7 | -3.87% (inactive) | -2.17% (inactive) | 3.04% (inactive) | 9.5% (inactive) | -5.06% (inactive) | 29.7% (inactive) | 0.19% (inactive) | 4.65% (inactive) | –
CCOc1ccc(NC(=O)CSc2nccn2C)cc1 | 103 | 85.5% (inactive) | 103% (inactive) | 82.7% (inactive) | 99.7% (inactive) | 6.7% (inactive) | 93 | 99.7 | -4.34% (inactive) | 0.83% (inactive) | -14.8% (inactive) | -9.37% (inactive) | -1.79% (inactive) | 106% (inactive) | 2.29% (inactive) | 7.99% (inactive) | –
Cc1ccc(S(=O)(=O)C(C#N)c2nc3ccccc3nc2N2CCCCC2)cc1 (stereo not given) | 124 | 99.5% (inactive) | 124% (inactive) | 71.6% (inactive) | 92% (inactive) | -2.64% (inactive) | 94.7 | 92 | -6.13% (inactive) | 3.65% (inactive) | -26.9% (inactive) | 6.8% (inactive) | -3.74% (inactive) | 93.8% (inactive) | 2.7% (inactive) | 5.83% (inactive) | –
CCCC(=O)Nc1cc(C)c2c(=O)oc3ccccc3c2n1 | 87 | 94.5% (inactive) | 87% (inactive) | 63.6% (inactive) | 77.6% (inactive) | -20.4% (inactive) | 98 | 77.6 | -0.4% (inactive) | 0.33% (inactive) | -11.5% (inactive) | 3.23% (inactive) | -4.74% (inactive) | 82.5% (inactive) | 1.65% (inactive) | 8.68% (inactive) | 86.1% (inactive)
Cc1ccc(CSc2nc3c(c(=O)[nH]2)CCC3)cc1 | 86.5 | 91.5% (inactive) | 86.5% (inactive) | 79.7% (inactive) | 93.1% (inactive) | 17.8% (inactive) | 75.2 | 93.1 | -0.13% (inactive) | 2.67% (inactive) | -9.96% (inactive) | -26.7% (inactive) | -0.74% (inactive) | 105% (inactive) | 3% (inactive) | 3.47% (inactive) | 92.9% (inactive)
COc1ccccc1NC1=C(C)C(=O)CC1 | 98 | 72% (inactive) | 98% (inactive) | 90.4% (inactive) | 88.7% (inactive) | 14.5% (inactive) | 74.1 | 88.7 | -7.43% (inactive) | -0.67% (inactive) | -1.07% (inactive) | -11.9% (inactive) | -4.17% (inactive) | 75.4% (inactive) | 1.62% (inactive) | -0.26% (inactive) | 85.5% (inactive)
CNC(=O)C1C2C=CC3(O2)C1C(=O)N(C1CC1)C3C(=O)NCc1ccc(OC)cc1 (stereo not given) | 99.5 | 84% (inactive) | 99.5% (inactive) | 91.9% (inactive) | 91.5% (inactive) | -0.53% (inactive) | 92 | 91.5 | -8.49% (inactive) | -0.16% (inactive) | -12.6% (inactive) | 1.86% (inactive) | -1.49% (inactive) | 96.3% (inactive) | 0.115% (inactive) | 1.1% (inactive) | –
COc1ccccc1C(=O)NCCc1nc2ccccc2n1C | 118 | 83% (inactive) | 118% (inactive) | 119% (inactive) | 101% (inactive) | 5.79% (inactive) | 95 | 101 | -6.76% (inactive) | -3.67% (inactive) | -20.8% (inactive) | 0.505% (inactive) | 0.02% (inactive) | 105% (inactive) | 2.54% (inactive) | 5.39% (inactive) | –
CCN(CC)CCCN1C(=O)C(O)=C(C(=O)c2ccco2)C1c1ccc(C)o1 (stereo not given) | 102 | 93.5% (inactive) | 102% (inactive) | 102% (inactive) | 85.4% (inactive) | -0.59% (inactive) | 86 | 85.4 | -6.89% (inactive) | 7.94% (inactive) | -11.8% (inactive) | 14.4% (inactive) | -4.15% (inactive) | 97.4% (inactive) | 0.395% (inactive) | 3.48% (inactive) | –
CCCOC(=O)C1C2C=CC3(CN(c4cccc(Cl)c4)C(=O)C13)O2 (stereo not given) | 102 | 85% (inactive) | 102% (inactive) | 90.4% (inactive) | 83% (inactive) | -10.8% (inactive) | 93.8 | 83 | -2.93% (inactive) | -0.16% (inactive) | -4.19% (inactive) | -9.97% (inactive) | -2.05% (inactive) | 101% (inactive) | -0.245% (inactive) | 3.71% (inactive) | 97.4% (inactive)
CCc1ccc(N2CC(C(=O)OCC(=O)NC3CCS(=O)(=O)C3)CC2=O)cc1 (stereo not given) | 100 | 112% (inactive) | 100% (inactive) | 98.6% (inactive) | 103% (inactive) | 3.14% (inactive) | 99.5 | 103 | 3.12% (inactive) | 7.54% (inactive) | -17% (inactive) | 1.96% (inactive) | 1.23% (inactive) | 96.5% (inactive) | 0.795% (inactive) | 3.33% (inactive) | –
O=C(c1ccco1)N1CCN(C(=O)c2sccc2-c2ccccc2)CC1 | 93 | 104% (inactive) | 93% (inactive) | 86.2% (inactive) | 83% (inactive) | -6.79% (inactive) | 89.8 | 83 | 2.3% (inactive) | -4.92% (inactive) | -18.7% (inactive) | -9.14% (inactive) | -5.64% (inactive) | 94.6% (inactive) | 2.49% (inactive) | 4.79% (inactive) | –
CC(O)CN1C(=O)C(CC(=O)Nc2ccc(Cl)cc2)SC1=Nc1ccccc1 (stereo not given) | 97 | 101% (inactive) | 97% (inactive) | 57% (inactive) | 66.4% (inactive) | -10.2% (inactive) | 76.6 | 66.4 | -6.99% (inactive) | -7.94% (inactive) | -9.07% (inactive) | -7.22% (inactive) | -3.6% (inactive) | – | 2.45% (inactive) | 6.03% (inactive) | 59.2% (inactive)
Cc1cccc(Cc2c(C)nc3nc(SCC(=O)NCc4ccco4)nn3c2C)c1 | 106 | 85.5% (inactive) | 106% (inactive) | 61.8% (inactive) | 49.6% (active) | -27.8% (inactive) | 77.4 | 49.6 | -4.59% (inactive) | -0.33% (inactive) | 2.65% (inactive) | 21.9% (inactive) | -3.35% (inactive) | – | 1.14% (inactive) | 4.46% (inactive) | 81.9% (inactive)
Cc1noc(C)c1CSc1ccccc1C(=O)N1CCN(c2ccccc2)CC1 | 87 | 86% (inactive) | 87% (inactive) | 97.8% (inactive) | 82% (inactive) | -6.2% (inactive) | 88.2 | 82 | -4.46% (inactive) | 5.57% (inactive) | -11.9% (inactive) | -20% (inactive) | -2.25% (inactive) | – | 3.5% (inactive) | 4.4% (inactive) | 72.3% (inactive)
CCOCCCNC(=O)C(c1ccc(C)cc1)N(Cc1ccc2c(c1)OCO2)C(=O)c1cnccn1 (stereo not given) | 98 | 102% (inactive) | 98% (inactive) | 103% (inactive) | 98.7% (inactive) | -0.27% (inactive) | 98.9 | 98.7 | -5.34% (inactive) | 2.38% (inactive) | -5.46% (inactive) | 3.09% (inactive) | -2.67% (inactive) | 93.8% (inactive) | 1.83% (inactive) | 5.34% (inactive) | –
Cc1cc(N2CCOCC2)nc2ccc(NC(=O)C3CCC(C)CC3)cc12 (stereo not given) | 73.5 | 110% (inactive) | 73.5% (inactive) | 62.5% (inactive) | 76.3% (inactive) | -9.34% (inactive) | 85.7 | 76.3 | -0.27% (inactive) | -6.67% (inactive) | -11.1% (inactive) | 0.545% (inactive) | -4.21% (inactive) | – | 1.95% (inactive) | 4.29% (inactive) | 81% (inactive)
Nn1c(Cc2ccccc2F)nnc1SCC(=O)N1CC(=O)Nc2ccccc21 | 112 | 94.5% (inactive) | 112% (inactive) | 109% (inactive) | 84.1% (inactive) | -1.98% (inactive) | 86.1 | 84.1 | -2.86% (inactive) | -10.7% (inactive) | -11.9% (inactive) | -7.2% (inactive) | -2.14% (inactive) | 114% (inactive) | 2.1% (inactive) | 3.29% (inactive) | –
